Here are results for 25 molecules from ChEMBL document CHEMBL4296182, “CO-ADD screening of NIH NCI Diversity Set V”.

For part of these data: Entries with a potency or affinity are not part of this list.

Test [1] has as its system Staphylococcus aureus. Nature of the test: Antibacterial activity against Staphylococcus aureus MRSA ATCC 43300 (CO-ADD:GP_020); MIC in CAMBH media using NBS plates, by Resazurin F(560/590). Format: functional. As to conditions: Concentration 20 uM, ASSAY_TEST Inhibition of Bacterial Growth, detection method Resazurin, Fluorescence (ex560/em590), MEDIA CAMHB, plate type 384well, CORNING #3640, time 18 hr. Background: The colour change of resazurin is a common sign of viable cells or microbes.

Test [2] deals with Acinetobacter baumannii. Nature of the test: Antibacterial activity against Acinetobacter baumannii ATCC 19606 (CO-ADD:GN_034); MIC in CAMBH media using NBS plates, by Resazurin F(560/590). Type of test: functional. As to conditions: Concentration 20 uM, ASSAY_TEST Inhibition of Bacterial Growth, detection method Resazurin, Fluorescence (ex560/em590), MEDIA CAMHB, plate type 384well, CORNING #3640, time 18 hr.

Test [3] deals with Escherichia coli. Nature of the test: Antibacterial activity against Escherichia coli ATCC 25922 (CO-ADD:GN_001); MIC in CAMBH media using NBS plates, by Resazurin F(560/590). Type of test: functional. As to conditions: Concentration 20 uM, ASSAY_TEST Inhibition of Bacterial Growth, detection method Resazurin, Fluorescence (ex560/em590), MEDIA CAMHB, plate type 384well, CORNING #3640, time 18 hr.

For test [4], the system named is Klebsiella pneumoniae. The following applies: Concentration 20 uM; ASSAY_TEST Inhibition of Bacterial Growth; detection method Absorption (OD600); MEDIA CAMHB; plate type 384well; NBS; CORNING #3640; time 18 hr.
In test [5] the test system is Candida albicans. The following applies: 20 µM.
Test [6] concerns Cryptococcus neoformans. As to conditions: Concentration 20 uM; ASSAY_TEST Inhibition of Fungal Growth; detection method Resazurin; Absorption (OD600-OD570); plate type 384well; NBS; CORNING #3640.

For `CCC/C(C)=C/c1ccc(CC)cn1`, the Inhibition in test [1] was 1.51%; in test [2] it was -4.3%; in test [3], -16.08%; in test [4], 8.87%; in test [5], 3.23%; in test [6], 27.41%.

Consider `Cc1csc(NC(=O)c2ccc(C(=O)Nc3nc(C)cs3)cc2)n1`, for which the Inhibition is -1.48% in test [1]; 17.46% in test [2]; 2.37% in test [3]; 21.27% in test [4]; -0.71% in test [5]; -1.68% in test [6].

In the case of `CCC1=[N+]([O-])[N+]([O-])=C(c2ccccc2)/C1=N/O`, the Inhibition is 10.92% in test [1]; 10.01% in test [2]; -4.02% in test [3]; 8.43% in test [4]; 7.14% in test [5]; -1.35% in test [6].

In the case of `O=C(O)CCC(=O)OCCN(Cc1ccc(Oc2ccc([N+](=O)[O-])cc2)cc1)C(=O)C(Cl)Cl`, the Inhibition was -5.95% in test [1]; 0.5% in test [2]; -4.03% in test [3]; 4.09% in test [4]; 4.52% in test [5]; -1.27% in test [6].

Regarding `NCc1c(O)ccc2ccccc12`, the Inhibition in test [1] is 7.19%; in test [2] it was -7.97%; in test [3], -11.88%; in test [4] it was 11.42%; in test [5] it was 3.27%; in test [6], 15.16%.

With `c1ccc(CSc2nnc3c4ccccc4c4ccccc4c3n2)cc1`, the Inhibition was -1.68% in test [1]; 11.2% in test [2]; 0.12% in test [3]; 1.09% in test [4]; 5.6% in test [5]; -12.52% in test [6].

With `O=S(=O)(Oc1ccc(Cl)cc1)c1cccc2cccnc12`, the Inhibition in test [1] is 11.37%; in test [2], -12.19%; in test [3], 8.94%; in test [4], 7.96%; in test [5] it was -1.21%; in test [6], -3.12%.

As for `CC(C)(C)CC(C)(C)N1CN=C(S)NC1`, the Inhibition is 14.76% in test [1]; 8.83% in test [2]; 1.22% in test [3]; 6.38% in test [4]; 1.25% in test [5]; -7.67% in test [6].

For the molecule `CCCCOc1ccc(OC(=O)Nc2cc(Cl)ccc2OC)cc1`, the Inhibition is 13.88% in test [1]; 6.78% in test [2]; 2.93% in test [3]; 11.91% in test [4]; 0.59% in test [5]; -2.51% in test [6].

On to `CCOC(=O)/C(C#N)=C/c1cccc(C)c1`, for which the Inhibition in test [1] was 35.48%; in test [2] it was 11.54%; in test [3] it was 20.45%; in test [4] it was 6.23%; in test [5], 19.3%; in test [6], -0.16%.

Take `CC(C)(C)C(=O)Nc1ccc(NC(=O)C(C)(C)C)cc1`: the Inhibition is -3.56% in test [1]; 6.93% in test [2]; 0.85% in test [3]; 26.03% in test [4]; 6.58% in test [5]; 1.66% in test [6].

As to `NC(=O)Cc1ccc2c(c1)[nH]c1ccccc12`, the Inhibition in test [1] was 5.19%; in test [2] it was -14.3%; in test [3] it was 7.64%; in test [4] it was 6.47%; in test [5], 5.86%; in test [6], -8.43%.

In the case of `CCOC(=O)c1csc(-c2ccc(COC(=O)c3ccccc3)o2)n1`, the Inhibition is 13.59% in test [1]; 3.92% in test [2]; -0.69% in test [3]; 10.14% in test [4]; 4.97% in test [5]; -13.35% in test [6].

On to `CC1CC(C)(C)C2=NCCN21` (stereo not given), for which the Inhibition in test [1] was 12.73%; in test [2] it was -16.85%; in test [3], 7.35%; in test [4] it was 11.7%; in test [5] it was 5.23%; in test [6], -11%.

Take `O=C(O)/C(=C/c1ccccc1)c1ccccc1`: the Inhibition in test [1] is 7.86%; in test [2], -10.93%; in test [3], 11.66%; in test [4], 8.35%; in test [5], 8.14%; in test [6], -16.02%.

With `Cc1cc2cc3c(=O)[nH]c(=O)cc-3n(CC(O)C(O)C(O)CO)c2cc1C` (stereo not given), the Inhibition was 10.31% in test [1]; 8.52% in test [2]; -0.29% in test [3]; 10.28% in test [4]; -1.58% in test [5]; -7.62% in test [6].

As for `C1CCc2nc3c(nc2C1)CCCC3`, the Inhibition was 13.53% in test [1]; -4.6% in test [2]; 11.61% in test [3]; 13.7% in test [4]; 1.61% in test [5]; -2.79% in test [6].

Turning to `CC1=Nc2ccccc2/C1=C\c1c(C)[nH]c2ccccc12`, the Inhibition was 7.03% in test [1]; 6.7% in test [2]; 0.88% in test [3]; 14.94% in test [4]; 6.28% in test [5]; -2.97% in test [6].

Take `C=CCNC(=O)C1COc2ccccc2O1` (stereo not given): the Inhibition was -8.47% in test [1]; -14.67% in test [2]; 0.51% in test [3]; 7.35% in test [4]; 1.99% in test [5]; -7.01% in test [6].

Turning to `COc1cc(O)c(C(=O)/C=C/c2ccccc2)c(OC)c1` [FLAVOKAWAIN B], the Inhibition in test [1] is 9.23%; in test [2] it was 7.33%; in test [3] it was 2.45%; in test [4], 12.32%; in test [5] it was 6.59%; in test [6], -7.74%.

Take `Brc1ccc(-c2csc(Nc3nc(-c4ccc(Br)cc4)cs3)n2)cc1`: the Inhibition in test [1] was 27.27%; in test [2], -8.44%; in test [3] it was 9.62%; in test [4] it was 1.43%; in test [5], 3.84%; in test [6], 3.42%.

Take `O=C(Nc1cccnc1)c1cccc([N+](=O)[O-])c1`: the Inhibition in test [1] is 12.72%; in test [2], 4.9%; in test [3], 8.22%; in test [4], 4.62%; in test [5], 7.68%; in test [6], -5.39%.

As for `NS(=O)(=O)c1ccc(Nc2ccccc2)c([N+](=O)[O-])c1`, the Inhibition in test [1] was 4.64%; in test [2] it was 12.63%; in test [3], -4.87%; in test [4], 9.32%; in test [5], 7.16%; in test [6], -1%.

On to `O=c1c(O)cccc2cc(O)c(O)c(O)c12` [PURPUROGALLIN], for which the Inhibition is -28.9% in test [1]; 1.69% in test [2]; 13.14% in test [3]; 21.3% in test [4]; 53.6% in test [5]; -25.98% in test [6].

For `O=C(/C=C/c1cccnc1)/C=C/c1cccnc1`, the Inhibition in test [1] was 16.75%; in test [2] it was 4.07%; in test [3], 0.92%; in test [4], 20.07%; in test [5], 31.4%; in test [6] it was -2.05%.

The term Inhibition denotes the change of the read-out against control, counted positive when it falls.
